Data as given in PubChem BioAssay AID652067 (The Scripps Research Institute Molecular Screening Center, 2013).
The campaign covered roughly 370,000 compounds. About 5,400 (1.5%) were called active. Only a selection was taken, and actives are over-represented in it overall. Unmarked numbers belong to inactive results.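 The calls were made as follows: active = activation above the mean of all tested compounds plus 3 SD (cut at about 5.5% in these data); inactive = the rest.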

System: DAF-12 nuclear receptor (Haemonchus contortus)
Test: H. contortus DAF-12 nuclear receptor activators, primary screen, cell-based, luminescence, HEK293, lit1-tk-luc reporter (AID 652067);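 also: 100% = response to 3 µM Δ7-dafachronic acid high control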
Conditions: HEK293 hcDAF-12 lit1-tk-luc reporter, at 6.8 µM, hits give high values, 0% DMSO, 100% Δ7-dafachronic acid

SMILES | activation
COc1ccc(N2CCN(C(=O)CCc3nc(-c4ccc(C)cc4)no3)CC2)cc1 | -1.97%
O=C1[C@@H](c2ccccc2)[C@@H](c2ccccc2)N1c1ccccc1 | -1.98%
CCOc1cccc(C(=O)Nc2cnn(Cc3ccccc3)c2)c1 | -0.69%
COc1ccc(C(C)(NC(C)=O)c2nc(-c3ccc(S(C)(=O)=O)cc3)cs2)cc1 (configuration not stated) | -1.14%
O=C(OCC(=O)c1c[nH]c2ccccc12)c1cccc(O)c1 | 8.68% (active)
O=C(Oc1ccc([N+](=O)[O-])cc1)c1ccc2ccccc2n1 | 8.61% (active)
COc1ccccc1Cc1c(-c2ccc(F)cc2)nc2ccc(C)cn12 | 0.41%
O=C(O)c1ccccc1-c1ccccc1C(=O)Nc1ccccc1Br | 1.04%
Cc1ccc(-c2nc3ccccc3[nH]2)cc1N | 10.9% (active)
COc1cccc(-c2cc(CNC(=O)[C@@H](Cc3ccccc3)NC(=O)[C@H]3O[C@@H](n4cnc(C(N)=O)n4)[C@H](O)[C@@H]3O)no2)c1 | -1.75%
COc1cc(C(=O)Nc2ncccc2C)ccc1OCC(=O)N1CCOCC1 | -1.69%
COC(=O)[C@@]12CCCCC=C1N(CCc1ccc(Cl)cc1)C(=O)[C@H]2CC(=O)NCc1ccc(OC)c(OC)c1 | -2.23%
Cc1ccc(NC(=O)c2cc([N+](=O)[O-])ccc2Cl)c(O)c1 | 6.38% (active)
COc1cccc(CNC(=O)[C@H]2CCCN2C(=O)[C@H]2CCCN2C(=O)c2ccc(F)cc2)c1 | 2.09%
COC(=O)C1=C(C)N(Cc2cccc(C(F)(F)F)c2)C(=NCc2ccccc2)NC1c1ccc(Cl)cc1 (configuration not stated) | -0.23%
Cc1cccc(NC(=O)C[C@H]2CC[C@H]3[C@@H](COc4ccc(NC(=O)Nc5ccccc5)cc4C(=O)N3C)O2)c1 | -0.28%
C/C(=N\NC(=S)NCc1ccccc1)c1ccc(Cl)cc1 | -0.65%
CCC(C)C(=O)Nc1cc([N+](=O)[O-])ccc1Cl (configuration not stated) | 1.23%
CC(C)CNS(=O)(=O)CC1NCCc2ccccc21 (configuration not stated) | -2.97%
CCc1nc(N2CCN(C(C)=O)CC2)c2c3c(sc2n1)CCCC3 | 0.85%
COC(=O)CC1CCc2cc(C)cc(C(CC(C)C)NC(=O)[C@H](CC(C)C)NC(=O)OCc3ccccc3)c2O1 (some centres not stated) | -1.44%
CC(C)(C)OC(=O)N/N=C/c1ccc(C(=O)O)cc1 | 7.41% (active)
COc1ccc(CNC(=O)c2ccc3oc(C(C)C)nc3c2)cc1 | 6.74% (active)

SMILES | activation
O=C1CC(c2ccc3c(c2)OCO3)N=C2N(CC3CC3)C/C(=C/c3ccccc3)N12 (configuration not stated) | -3.84%
CCCn1c(C)cc(C(=O)COC(=O)c2c(C)nn(-c3ccccc3)c2C)c1C | -1.95%
COc1ccc(C2=Nc3ccccc3NC(=O)C2N(C(=O)c2cc3ccccc3[nH]2)c2ccccc2)cc1 (configuration not stated) | 6.3% (active)
O=C(COc1ccccc1Cl)Nc1ccc(C(=O)c2ccc(C(=O)O)cc2)cc1 | -0.48%
c1csc(-c2nnc(SCc3nc4ccccc4[nH]3)o2)c1 | 0.87%
C#CCN([C@@H](C)C(=O)OCC)S(=O)(=O)c1ccc(Br)cc1F | -0.18%
Cc1cccc(/C(N)=N/OC(=O)c2ccccc2Cl)c1 | 10.8% (active)
COc1ccc2c(c1)N(C)/C(=C1/SC(=S)N(NC(C)=O)C1=O)S2 | -1.24%
O=S1(=O)c2c(cccc2N2CCCC2)O[C@H](COCc2ccccc2)CN1C1CC1 | -1.28%
COc1ccc(-c2cc(-c3nnc(SCC(=O)Nc4cccc5ccccc45)n3N)[nH]n2)cc1 | 0.47%
CCOc1ccc2nc(Cl)c(C3CC(c4ccccc4)=NN3C(=O)c3cccs3)cc2c1 (configuration not stated) | -2.57%
CCOc1ccc(Oc2c(Cl)cnn(-c3ccc(C)cc3)c2=O)cc1 | -0.82%
CCOC(=O)c1cc2ccccc2n1CC(=O)c1ccccc1 | 1.16%
O=C(C1CCN(S(=O)(=O)c2ccccc2)CC1)N1CCN(C2CCCCC2)CC1 | -1.68%
Cc1cc(OC(=O)NCCc2ccc(F)cc2)ccc1F | -1.94%
C[C@H](O)[C@@H]1C(=O)N2CCc3c([nH]c4c(-c5ccc6c(c5)OCO6)cccc34)[C@@H]2C[C@@H]1N(C)C(=O)c1ccco1 | 1.47%
S=C(Nc1ccccc1)Nc1ccc2ccccc2c1 | 6.41% (active)
COC(=O)C[C@@H]1CC[C@@H]2[C@@H](COc3ccc(NC(=O)Nc4ccc(F)c(F)c4)cc3C(=O)N2C)O1 | -4.16%
COc1ccc(SSc2ccc(OC)cc2C(=O)O)c(C(=O)O)c1 | 0.58%
Cc1cc(O)cc(O)c1C(=O)Cc1cnn(-c2ccccc2)c1 | -1.81%
O=C(CCCCCN1C(=O)C2C3C=CC(C3)C2C1=O)Nc1ccccc1 (configuration not stated) | -1.48%
Cc1cc(OC(=O)c2ccccc2Cl)ccc1N1C(=O)CCC1=O | -1.68%
COc1ccnc(NC(=S)N2CCN(c3ncc(C(F)(F)F)cc3Cl)CC2)c1 | -1.75%

SMILES | activation
O=C(NCC1COc2ccccc2O1)c1ccc(NC(=O)c2cc(F)ccc2F)cc1 (configuration not stated) | -4.01%
COc1ccc(C)cc1NC(=O)C(OC(=O)c1cccc(S(=O)(=O)N(C)c2ccccc2)c1)c1ccccc1 (configuration not stated) | 0.81%
CCOc1ccc(-n2c(SCC(=O)Nc3cc(C)c(NC(=O)c4ccccc4)cc3OC)nnc2-c2cccs2)cc1 | -0.56%
O=C(NCc1ccc(Cl)cc1)C1CCCN(c2nc3ccccc3o2)C1 (configuration not stated) | -2.71%
Nn1c(SCC(=O)Nc2cccc3ccccc23)nnc1-c1cc(-c2ccc(F)cc2)n[nH]1 | -1.52%
CCC1C(=O)c2ccccc2N(C)C1=O (configuration not stated) | 4.03%
Nc1ccccc1/C=N\N=C/c1ccccc1N | 8.99% (active)
O=C(Cc1ccc(Cl)cc1)NC(=S)Nc1ccccc1O | -0.62%
Cc1ccc(-n2c(SCC(=O)Nc3ccc4c(c3)OCO4)nnc2-c2ccccn2)cc1 | -2.82%
O=C(Nc1cccc(Cl)c1)OC1CC2CC1[C@H]1CCCCN1[C@H]2Cc1ccccc1 (some centres not stated) | -1.09%
N#Cc1c(NC(=O)C2CCCO2)sc2c1CCCCC2 (configuration not stated) | 6.65% (active)
O=C(Nc1cccc(C(=O)O)c1)/C(=C\c1ccccc1)NC(=O)c1ccc(Br)o1 | -0.49%
Cc1ccc(Cc2c(-c3ccc(Cl)cc3)nc3c4ccccc4ccn23)cc1 | 3.04%
Fc1ccccc1-c1cc2cc3c(cc2cn1)OCO3 | 5.75% (active)
CCN(CC)c1nc(-c2ccccc2)cc(C(F)(F)F)c1C#N | -1.43%
Cc1c(Cl)cccc1NC(=O)NCc1ccc(C)n1C | 6.25% (active)
COC(=O)C1=C(C)N(Cc2ccc(C(F)(F)F)cc2)C(=NCc2ccc(C(F)(F)F)cc2)NC1c1cccc(Cl)c1 (configuration not stated) | -0.62%
O=C(N/N=C/c1cc([N+](=O)[O-])ccc1O)/C(=C\c1cccs1)NC(=O)c1ccccc1 | 2.67%
COC(=O)[C@]12C[C@H](CC(=O)NCc3ccc(OC)c(OC)c3)C(=O)N(Cc3ccccc3)C1=C[C@H](C(C)C)O[C@@H]2C1CC1 | -0.82%
Cc1c(C(=O)Nc2ccccn2)oc2ccc(Br)cc12 | 10.7% (active)
CC1(C)OC(=O)C2=C(CC(CCc3ccccc3)OC2c2ccc(Cl)cc2)O1 (configuration not stated) | -1.84%
O=C(Nc1ccn(Cc2ccccc2)n1)c1n[nH]c([N+](=O)[O-])c1Cl | 5.98% (active)
CCCCCCCCN1C(=O)[C@@H](CC(=O)NCCCC)C[C@@]2(C(=O)OC)C1=C[C@H](C(C)(C)C)O[C@@H]2C | 2.12%

SMILES | activation
CC(C)CNc1cccc2c1S(=O)(=O)N(Cc1cn(Cc3ccc(Cl)cc3)nn1)Cc1ccccc1O2 | -0.84%
COc1ccc(CSc2nnc(-c3cccc(C)c3)n2C)cc1 | -3.02%
O=C(CCCOc1ccccc1)Nc1cccc(C(=O)O)c1 | -0.3%
O=C(c1c(Cl)cccc1Cl)N1CCN(c2cccc3[nH]ccc23)CC1 | -0.37%
CC(C)(C)c1ccc(CSc2nnc(-c3cccs3)o2)cc1 | 1.61%
Brc1ccc(COCCc2cn(Cc3ccccc3)c3ccccc23)cc1 | -0.22%
CC(=O)Nc1ccc(C(=O)CSc2nc3ccc(C)cc3[nH]2)cc1 | 4.98%
CN(C(=O)CSc1nnc(Nc2ccccc2)s1)C1CCS(=O)(=O)C1 (configuration not stated) | -0.76%
O=C(Nc1ccccc1)N1CCN(Cc2nc3ccccc3c(=O)[nH]2)CC1 | 0.3%
O=C(Nc1ccccc1N1CCN(C(=O)c2ccccc2)CC1)c1ccco1 | -1.91%
COc1ccc(C2COC(=O)C2=N)c(NC(=O)c2ccccc2)c1 (configuration not stated) | 8.16% (active)
C[C@@H](NC(=O)c1ccccc1OCC(=O)Nc1ccc(I)cc1)C(=O)N(C)Cc1ccccc1 | -0.3%
COc1cccc(C(O)Cc2nc3ccccc3n2C)c1OC (configuration not stated) | -0.39%
O=C(O)c1n[nH]nc1-c1ccccc1 | -0.64%
S=C1NC(c2ccccc2)=NCN1c1ccc(Br)cc1 | -0.59%
COc1ccc(-c2cn3ccsc3n2)cc1 | 6.33% (active)
COc1cccc(CN(C)C(=O)CC23CC4CC(CC(C4)C2)C3)c1OC | -1.43%
O=C(NC1CCCCN(Cc2ccc(Cl)cc2)C1=O)c1ccc(Br)cc1 (configuration not stated) | -2.55%
N#Cc1cccc(C(=O)NCC2CCN(C(=O)C(=O)c3cc4ccccc4o3)CC2)c1 | -1.58%
O=C(O)c1ccccc1CSc1nc2ccccc2s1 | 8.09% (active)
c1ccc(-c2c[nH]c(-c3ccccc3)c2)cc1 | 2.47%
COc1ccc(/C(O)=C2/C(=O)C(=O)N(CC3CCCO3)C2c2ccc(OC)c(OC)c2)cc1 (configuration not stated) | -1.07%
CC(C)(C)c1ccc(S(=O)(=O)NCC2CCN(C(=O)C(=O)c3cc4ccccc4o3)CC2)cc1 | -1.1%
